Texas Red fluor = compounds fluorescent in Texas Red spectral region. max dye-equivalent concentration, M. 0.06% of 59,000 active. Compound fluorescence, Texas Red channel, 547/618 nm; active compounds read high; in the data active = max dye-equivalent concentration above about 10 nM; inconclusive = between about 1.1 nM and that limit
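Pin-transferred compounds and Texas Red standards go into 100 mM Tris buffer, pH 8.0. After 15 min at room temperature, plates are imaged with 547/618 nm filters. Each value is a dye-equivalent concentration derived from the per-plate dye curve.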
A647 autofl = compound fluoresces in the A647 spectral region; Compound fluorescence, A647 channel (570/671 nm), Tris buffer; max dye-equivalent concentration, M; 59,000 tested, under 10 active
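Fluorescence read (570 nm ex, 671 nm em) after 15 min RT incubation of compounds in 100 mM Tris buffer, pH 8.0; values expressed as dye-equivalent concentration against a six-point A647 standard series on each plate.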
Rhodamine autofl = compound fluoresces in the rhodamine spectral region. Rhodamine-region fluorescence, 547/598 nm, Tris buffer; active compounds read high. 0.05% of 59,000 active. max dye-equivalent concentration, M. AID 594; in the data active = max dye-equivalent concentration above about 11 nM; inconclusive = between about 1.1 nM and that limit
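Compounds in 100 mM Tris buffer, pH 8.0, were incubated 15 min at room temperature, then read at 547 nm excitation and 598 nm emission. Fluorescence was normalized against a per-plate six-point rhodamine standard curve as dye-equivalent concentration.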
A488 fluor = compound fluoresces in the A488 spectral region; compound autofluorescence, A488 spectral region, dye equivalency; Compound Type: qHTS ECL - MLSMR; max dye equivalency, M; 0.1% of 59,000 active
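Read-out: relative fluorescence at 480/540 nm, expressed as Alexa 488 dye-equivalent concentration from a six-point A488 standard included per plate. Conditions: 100 mM Tris, pH 8.0; 15 min incubation, room temperature.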
Fluorescein autfl = fluorescein region autofluorescence. Compound autofluorescence, 480/540 nm, fluorescein-equivalent; active compounds read high. max fluorescein-equivalent concentration, M. 0.91% of 59,000 active; in the data active = max fluorescein-equivalent concentration above about 10 nM; inconclusive = between about 1.1 nM and that limit
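Library compounds, added at multiple concentrations to pH 8.0 Tris buffer (100 mM), incubate 15 min at room temperature before CCD imaging at 480 nm excitation and 540 nm emission.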
Resorufin autofl = resorufin region autofluorescence. Compound fluorescence, resorufin region 547/598 nm, buffer; active compounds read high. 0.04% of 59,000 active. max dye-equivalent concentration, M
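Compounds in 100 mM Tris, pH 8.0, incubated 15 min at room temperature, then fluorescence read at 547 nm excitation/598 nm emission. Signal converted to dye-equivalent concentration via an on-plate six-point resorufin standard curve, per compound concentration.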
Of the large screens only hits and unclear results are named; the others gave an inactive call; ! = a repeat was not active. An excerpt weighted towards active compounds, which were near 0.96% of everything screened. Unless noted, the rule behind the calls is not given here.

O=C(O)C[C@@H]1CCCc2ccccc2[C@H]1O	Fluorescein autfl inconclusive
O=C(NC1=NCCS1)C1Cc2ccccc2CN1C(=O)c1ccccc1 (configuration not stated)	Texas Red fluor inconclusive
CCCOc1cc(N)ccc1C(=O)OCCN(CC)CC	Fluorescein autfl inconclusive
C=CCN1CCc2c(cc(O)c(O)c2Br)[C@H](c2ccccc2)C1	none
O=C1O/C(=C\Br)CC[C@@H]1c1cccc2ccccc12	Fluorescein autfl inconclusive
CCOC(=O)N1CC=C2C(C#N)=C(N)C(C#N)(C#N)[C@H](c3ccccc3OCC)[C@H]2C1	Texas Red fluor inconclusive, Fluorescein autfl inconclusive
CCn1c(CSc2nccn2C)nc2cc(C(=O)O)ccc21	Texas Red fluor 2.68e-08M, Rhodamine autofl 1.74e-08M, Fluorescein autfl 1.12e-08M, Resorufin autofl 1.06e-08M
CCC1(c2ccccc2)C(=O)NCNC1=O	Fluorescein autfl 1.2e-08M!
COC(=O)C1=CO[C@@H](C)[C@H]2CN3CCc4c([nH]c5ccccc45)[C@@H]3C[C@H]12	Fluorescein autfl 1.05e-08M!
Cc1cc(-c2ccccc2C(=O)O)on1	Texas Red fluor inconclusive, Fluorescein autfl inconclusive
CCOC(=O)Nc1ccc(NCc2ccc(F)cc2)nc1N	Fluorescein autfl 1.61e-08M
CCN(CC)c1ccc2c(c1)OC(N)=C(C#N)C2c1cccnc1 (configuration not stated)	A488 fluor inconclusive, Fluorescein autfl 4.82e-08M
CN(C)c1ccc(C2C=C(c3ccc(Cl)cc3OC(F)F)Nc3ncnn32)cc1 (configuration not stated)	Fluorescein autfl 1.49e-08M
CCN(CC)[C@@H](C)C(=O)N1c2ccccc2Sc2ccccc21	Texas Red fluor inconclusive
CCOC(=O)C1CCN(c2nc3ccccc3nc2C(C#N)C(=O)NCCc2ccccc2)CC1 (configuration not stated)	Fluorescein autfl 2.3e-08M
O=C(O)/C=C\c1c2ccc(=O)c(O)c-2oc2c(O)c(O)ccc12	none
Nc1nc(N)c2nc(CNc3ccc(C(=O)N[C@H](CCC(=O)O)C(=O)O)cc3)cnc2n1	Fluorescein autfl inconclusive
O=C1OC2(c3ccc(O)cc3Oc3cc(O)ccc32)c2c1c(-c1ccccc1)c(-c1ccccc1)c(-c1ccccc1)c2-c1ccccc1	Rhodamine autofl inconclusive, A488 fluor 2.29e-08M, Fluorescein autfl 4.81e-07M, Resorufin autofl inconclusive
OC[C@@H]1O[C@@H](n2cnc3c(NCCc4ccccc4)ncnc32)[C@@H](O)[C@H]1O	none
Cc1ccc(N2C(=O)[C@@H]3[C@H](C2=O)C2CCCN2[C@@H]3C(=O)c2ccccc2)cc1 (some centres not stated)	Fluorescein autfl inconclusive
O=C1O[C@H](CN2CCOCC2)CN1/N=C\c1ccc([N+](=O)[O-])o1	Fluorescein autfl inconclusive
COc1cc(/C=C/C2=NC(=O)C(C)(C)O2)ccc1O	Fluorescein autfl 3e-08M
COc1ccc2nc(N3CCCCC3)c(C#N)cc2c1	Texas Red fluor inconclusive, Fluorescein autfl 1.51e-08M
CCOC(=O)c1c2c(n3ccccc13)C(=O)c1ccccc1C2=O	Fluorescein autfl inconclusive
COc1cccc2c1C(=O)c1c(O)c3c(c(O)c1C2=O)C[C@@](O)(C(C)=O)C[C@@H]3O[C@H]1C[C@H](N)[C@H](O)[C@H](C)O1	Texas Red fluor 6.51e-08M, Rhodamine autofl 6.36e-08M, A488 fluor inconclusive, Fluorescein autfl 2.21e-07M, Resorufin autofl 5.95e-08M
CCCCCCCCCCCCCCCCOC[C@@H](COCC(F)(F)F)OP(=O)(O)OCO	Fluorescein autfl inconclusive
CN(C)Cc1ccccc1-c1nccc(NCc2cccs2)n1	Fluorescein autfl 1.1e-08M
N#CCCn1c(=O)c(-c2cccs2)nc2cnc(N3CCOCC3)nc21	Fluorescein autfl 1.3e-08M
O=C(NC1CCCC1)C(c1ccsc1)N(Cc1ccco1)C(=O)Cc1cccs1 (configuration not stated)	Fluorescein autfl 1.11e-08M
O=C(O)CCCCCC[C@@H]1C(=O)NC(=O)N1CC[C@@H](O)C1CCCCC1	none
CCOC(=O)CN=C1CC(C)(C)CC2=C1Sc1ncnc(N(C)C)c1N2	Rhodamine autofl inconclusive, A488 fluor inconclusive, Fluorescein autfl 3.4e-08M, Resorufin autofl inconclusive
CCN(CC)CCN1C(=O)c2cccc3cc(N)cc(c23)C1=O	A488 fluor inconclusive, Fluorescein autfl 3.9e-08M
Oc1ccc2cccnc2c1	Fluorescein autfl 1.6e-08M
CN1CCN(Cc2nc3cccc4c3c([n+]2[O-])-c2ccccc2-4)CC1	Fluorescein autfl 1.4e-08M
CCCCNc1c(CN)cnc2cc(Cl)ccc12	Fluorescein autfl inconclusive
COC(=O)C1=C(C)NC(C)=C(C(=O)OCCN(C)Cc2ccccc2)[C@@H]1c1cccc([N+](=O)[O-])c1	Fluorescein autfl inconclusive
COC(=O)c1ccc2c(c1)NC(=O)C(N1CCCC1)S2 (configuration not stated)	Fluorescein autfl inconclusive
COc1cc(OC)cc([C@H](CNc2ncnc3c2ncn3[C@@H]2O[C@@H](CO)[C@H](O)[C@@H]2O)c2ccccc2C)c1	Fluorescein autfl inconclusive
CCn1c(CSc2nnc3ccccn23)nc2cc(C(=O)O)ccc21	Texas Red fluor 1.1e-07M, Rhodamine autofl 7.1e-08M, Fluorescein autfl 1.4e-08M, Resorufin autofl 4.7e-08M
CCCCn1c(CN2CCN(C)CC2)nc2ccccc21	none
O=c1c(O)c(-c2ccc(O)c(O)c2)oc2c(OC[C@H]3O[C@@H](O)[C@@H](O)[C@H](O)[C@@H]3O)c(O)cc(O)c12	none
CN(C)CCCNC(=O)c1ccc(-c2ccccc2)cc1	Fluorescein autfl inconclusive
O=[N+]([O-])c1ccc2ncccc2c1CCc1c([N+](=O)[O-])ccc2ncccc12	Fluorescein autfl 1.1e-08M
O=C(CN1c2cccc3cccc(c23)S1(=O)=O)N1CCOCC1	A488 fluor inconclusive, Fluorescein autfl 3.7e-08M
CN(C)CCCO[C@H]1[C@H]([C@H](O)CO)O[C@H]2OC(C)(C)O[C@@H]21	Fluorescein autfl inconclusive
O=C1c2ccccc2C(=O)N1CCC(=O)N1CCCc2ccccc21	none
CC(=O)OC[C@@H]1O[C@@H](Oc2cc(OC(C)=O)c3c(=O)cc(-c4ccc(OC(C)=O)c(OC(C)=O)c4)oc3c2)[C@H](OC(C)=O)[C@H](OC(C)=O)[C@@H]1OC(C)=O	none
NC(=O)N1c2ccccc2CC(=O)c2ccccc21	A488 fluor inconclusive, Fluorescein autfl 3.26e-08M
Cc1cccc(S(=O)(=O)c2c(N)n(Cc3ccco3)c3nc4ccccc4nc23)c1	Fluorescein autfl 1.7e-08M
Cc1cc(C)n(-c2nc3c(c(=O)[nH]c(=O)n3C)n2Cc2ccccc2)n1	Fluorescein autfl inconclusive

Source: PubChem BioAssay (National Center for Advancing Translational Sciences (NCATS))
